Bead autofluor: counter-screen for toxin protease inhibitors: compound fluorescence; fluorescence intensity (concentration not given with the values); hit rate 3.1% among 360,000; compound autofluorescence counterscreen, microsphere flow cytometry; hits give high values; in the data active = fluorescence intensity above about 16000; inconclusive = no clear call, values can overlap the other calls
BoNT-A LC inh2: BoNT/A light chain protease inhibitors, primary screen, biochemical, flow cytometry, MLPCN library; Botulinum neurotoxin type A light chain protease (Clostridium botulinum A str. ATCC 3502); multiplex microsphere protease substrate cleavage; inhibition, % at 10 µM; hit rate 0.17% among 360,000; AID 588499, 2011
BoNT F protease: BoNT/F light chain protease inhibitors, primary screen, biochemical, flow cytometry, MLPCN library; hit rate 0.22% among 360,000; inhibition, % at 10 µM; Multiplex microsphere protease cleavage assay; AID 588497, 2011; in the data active = inhibition above about 35%, passing the limit was not always enough; inconclusive = no clear call, values can overlap the other calls
SARS 3CLpro inh: SARS-CoV 3CLpro protease inhibitors, primary screen, biochemical, quenched FRET. Replicase polyprotein 1ab (Severe acute respiratory syndrome coronavirus), P0C6X7. recombinant SARS-CoV 3CLpro, quenched FRET peptide cleavage. inhibition, % at 6 µM. hit rate 0.14% among 290,000; in the data active = inhibition above about 12%
BJeLR viability: MLPCN primary cell-based screen for lethality selective to Ras in HRASV12 cells; inhibition, % (no concentration beside the values); AID 1554, 2009; hit rate 0.17% among 300,000; BJeLR (HRASV12) viability, CellTiter-Glo ATP luminescence, 48 h; in the data active = inhibition above about 50%; inconclusive = no clear call, values can overlap the other calls
Anthrax LF prot: Bacillus anthracis LF protease inhibitors, primary screen, biochemical, multiplex microsphere, MLPCN library; multiplex microsphere protease cleavage assay; inhibition, % at 10 µM; hit rate 0.12% among 360,000
Hits are given with their value; i = inactive; ? = inconclusive; nt = no result given. Sampled rows, rich in hits. Any-hit rate of the full collection: about 3.6%. Rule as the data show it, unless noted: active = inhibition above about 30%; inconclusive = no clear call, values can overlap the other calls; inactive = below that.

SMILES	Bead autofluor	BoNT-A LC inh2	BoNT F protease	SARS 3CLpro inh	BJeLR viability	Anthrax LF prot
COC(=O)c1ccc(NC(=O)CSc2nnc(C)n2-c2ccccc2)cc1	19301	i	i	i	i	i
Cc1cc(C(F)(F)F)n2nc(C)c(-c3ccc(Cl)cc3)c2n1	i	i	i	i	i	i
COc1ccc(NC(=O)C2CCCCN2S(=O)(=O)c2ccc(F)cc2)c(OC)c1 (stereo not given)	17466	i	i	i	i	i
CCOC(=O)N1CCN(C(=O)/C(=C/c2ccccc2OC)NC(=O)c2ccccc2)CC1	16214	?	i	i	i	i
Cc1ccc(NC(=O)Nc2ccc(C(=O)N3CCOCC3)cc2)cc1	i	i	i	i	i	i
CCOCC(O)CS(=O)(=O)c1ccccn1 (stereo not given)	23197	?	i	i	i	i
COc1cc(/C=N/NC(=O)c2ccccc2NS(=O)(=O)c2cccs2)ccc1O	i	i	i	nt	nt	i
Cc1ccc(C(=O)Nn2cnnc2)cc1	i	i	i	i	i	i
Cc1cccc(NC(=O)c2sc3nc(-c4ccc(F)cc4)cn3c2C)n1	19776	?	i	i	i	i
Cc1ccc(NS(=O)(=O)c2ccc3c(c2)oc(=O)n3C)cc1C	i	i	i	i	i	i
COc1ccccc1NC(=O)CN1CCN(Cc2ccccc2)CC1	16872	i	i	i	i	i
O=C(O)CCc1ccc(-c2ccccc2)n1CC(=O)O	i	i	i	i	i	i
CCN(CC)CCCNC(=O)c1cc(-c2ccccc2)c(N2CCCCC2)s1	i	i	i	i	51	i
COc1ccc(N=C2C(=O)Nc3ccccc32)cc1	22766	i	i	i	i	i
CCc1nc(SCC(=O)N2CCN(c3ccccc3)CC2)c2oc3ccccc3c2n1	17485	i	i	i	i	i
CCOC(=O)c1c(NC(=S)Nc2ccc(Cl)cc2)sc2c1CCN(C)C2	i	46	i	i	nt	34
CC1(C)CC(=O)c2c(oc3cc(O)c(O)cc23)C1	17024	i	i	i	i	i
COc1cccc(OC)c1NC(=O)Cn1nc(C)c2ccccc2c1=O	i	i	i	i	i	i
O=C(c1cccs1)N1CCc2ccccc21	21871	i	i	i	i	i
COc1ccc(C2=NO[C@@H]3C(=O)N(C4CCCCC4)C(=O)[C@H]23)cc1OC	22002	i	i	i	i	i
COc1ccc(NC(=O)CN2CCN(CC(=O)Nc3ccccc3Cl)CC2)c(OC)c1	22552	i	i	i	i	i
CCCCc1ccc(-c2csc(/C(C#N)=C\c3ccc(C)o3)n2)cc1	22503	i	i	i	i	i
COc1cccc(-c2nnc(SCCC(=O)O)n2C)c1	23530	i	i	i	i	i
Cc1ccc(S(=O)(=O)c2nc(S(C)(=O)=O)sc2N2CCC3(CC2)OCCO3)cc1	i	i	i	i	i	i
O=C(Cn1[nH]c(=O)c2ccccc2c1=O)NC1CCN(Cc2ccccc2)CC1	23670	i	i	i	nt	i
SMILES	Bead autofluor	BoNT-A LC inh2	BoNT F protease	SARS 3CLpro inh	BJeLR viability	Anthrax LF prot
CCN1/C(=C\C=C\C2=[N+](CC)c3ccccc3C2(C)C)C(C)(C)c2ccccc21	i	91.9	i	i	88.1	i
CCOc1ccccc1Nc1nc(-c2sc(NC(=O)c3ccc([N+](=O)[O-])cc3)nc2C)cs1	nt	nt	nt	i	78	nt
CC1(C)CC(=O)C2=C(C1)N(CC1CCCO1)C(=O)C2(NC(=O)c1cccnc1)C(F)(F)F (stereo not given)	17055	i	i	i	i	i
CC(=O)NCc1nc2ccccc2n1Cc1ccccc1C	i	i	i	i	i	i
CC(C)[C@H]1COCCS(=O)(=O)N1Cc1ccccc1	i	i	i	nt	i	i
O=C1CCN(Cc2ccccc2)C(=O)N1	i	i	i	nt	nt	i
O=S(=O)(N/N=C/c1ccc(OC2CSC2)cc1)c1ccccc1	i	i	i	i	i	i
Cc1cc(NC(=O)c2cc(-c3ccco3)on2)n(-c2ccccc2)n1	23364	i	i	i	i	i
CCN(CC(=O)Nc1ccccc1C(F)(F)F)C(=O)CCc1c(C)[nH]c(=O)c(C#N)c1C	i	i	i	i	i	i
Cc1ccccc1Nc1nc(N)nc(CN2CCN(C(=O)c3ccccc3)CC2)n1	i	i	i	i	i	i
O=C(NCc1ccccc1)NC1(C(=O)N2CCOCC2)CCCCC1	i	i	i	i	i	i
CSc1nc(NC(C)(C)C)nc(Oc2ccc(=O)[nH]n2)n1	19465	i	i	i	i	i
Cc1ccc2c(c1)c1c3n2CCN(CC#N)C3CCC1 (stereo not given)	i	i	?	i	i	i
CCc1nc2c(OCC(=O)C(C)(C)C)cccn2c1N(C=O)CC(=O)N(C)C	i	i	i	nt	nt	i
O=C1C2C3C=CC(C3)C2C(=O)N1c1n[nH]c(-c2ccccc2)n1 (stereo not given)	23080	i	i	i	i	i
CC(C)N(Cc1nnc(-c2ccccc2Cl)o1)C(=O)c1cccc(C#N)c1	nt	nt	nt	i	nt	nt
O=C(/C=C/c1ccc2c(c1)S(=O)(=O)N(Cc1ccccc1)[C@H]2CC(=O)N1CCOCC1)N1CCOCC1	i	i	i	nt	nt	i
COc1ccc(-c2nc(-c3cccc(C)c3)no2)cc1OC	i	i	i	i	i	i
CCOC(=O)N1CCN(c2nc(C)c3c(n2)CC(C)CC3=O)CC1 (stereo not given)	23668	i	i	i	nt	i
CCC1Oc2ccc(C)cc2N(CC(=O)N(Cc2ccc3c(c2)OCO3)CC2CCCO2)C1=O (stereo not given)	24977	i	i	i	i	i
O=C(COc1ccc2ccccc2c1)N1CCN(C(=O)c2ccco2)CC1	i	i	i	i	i	i
COc1ccc(/C=C/C(=O)OCC(=O)NCc2ccco2)cc1OC	i	i	i	i	i	i
CC(Oc1ccc(F)cc1)C(=O)Nc1cccc(S(=O)(=O)N(C)c2ccccc2)c1 (stereo not given)	i	i	i	nt	nt	i
Cc1ccc(C(=O)NCC(=O)OCc2cccc(Br)c2)cc1	?	i	i	nt	i	i
Cc1ccc2c(CN3CCN(CCO)CC3)cc(=O)oc2c1C	i	i	i	i	i	i
SMILES	Bead autofluor	BoNT-A LC inh2	BoNT F protease	SARS 3CLpro inh	BJeLR viability	Anthrax LF prot
O=C(c1cc2ccccc2o1)N1CCN(S(=O)(=O)c2c(F)cccc2F)CC1	20189	i	i	nt	nt	i
CCCc1cc(C(N)=O)c(NC(=O)c2ccoc2C)s1	23003	i	i	i	i	i
CC1Cc2cc(S(=O)(=O)N3CCC(C(=O)N(C)Cc4ccco4)CC3)ccc2N1C(=O)C1CCC1 (stereo not given)	i	i	i	i	i	i
COc1ccc(-c2nnn(CC(=O)N(Cc3cccs3)C(C)C(=O)NCCC(C)C)n2)cc1OC (stereo not given)	i	i	i	i	i	i
CC1(C)NC(=O)N(CC(O)CN2CCCCC2)C1=O (stereo not given)	19639	?	i	i	i	i
CCC(C)n1c(SCC(=O)Nc2ccccc2C(F)(F)F)nc2ccsc2c1=O (stereo not given)	21867	i	i	i	i	i
Cc1cc2nc(C)n(CCCN)c2cc1C	22118	i	i	i	i	i
CCCC(=O)Nc1ccc(C(=O)NNC(=O)c2ccco2)cc1	i	?	i	i	i	i
